The text below walks through data of the supplement of paper PMC11417369.

The full ranking holds about 25,000 sequences; the median of “ln(normalized median fluorescence intensity)” is about 7.1, and the highest 2% start at about 10. The sample holds the highest values, similar sequences and a random draw of the others, so the mix is not that of the screen.

This assay relates to PfSIP2 AP2 domain 1 (GST-tagged). Nature of the assay: gcPBM binding intensity (ln(normalized median fluorescence intensity)); higher = stronger DNA binding. Put shortly:
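GST-fused DNA-binding domains of P. falciparum, expressed in E. coli, were applied at about 25 μg on average for 1 h to an Agilent 4 × 180k array of primer-extended double-stranded 36-bp intergenic genomic probes and negative controls. Binding intensity is the highest Masliner-normalised natural-log median intensity across replicate spots of either probe orientation, measured with Alexa488 anti-GST antibody and a 488 nm scan.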
With “TATATATGGGTAACCTTTTTTTTTTTTTTTCGAACA [CACACA_negctrl_site1303]”, the “gcPBM binding intensity (ln)” value came out at 6.8.
As for “TTTTTTTTTTTTTTTTTTTTTTTTTTATGATATATA [GTGCAC_negctrl_site365]”, the “gcPBM binding intensity (ln)” value is 6.82.
Under “AAACTCAACTTATATACACACAATCTTTTTTTTTTA [CACACA_site29]” stands 6.8; under “AAATTTAACAACTTCAAACACACAATATATATATAT [CACACA_site2092]”, 8.91; under “CATATATATTTTATATGTACATATATATTTTATATA [XGTACX_site8665]”, 7.03.
For “TCATTGAAAATTGTTGCACACATAATAATTAAATAT [CACACA_site8554]”, the “gcPBM binding intensity (ln)” value was determined as 7.36.
Consider “ATTAATTTTATATATGCACACAAAATATGTTCATAT [CACACA_site9350]”, for which the “gcPBM binding intensity (ln)” value is 7.13.
Under AAAAAAAAAATACAGGTGCAATAAGAAAAAAATGGT stands 10.2.
Under “TTGTTAAATATTTATAAAATGAATTTAAAATGTACT [CACACA_negctrl_site665]” stands 7.05.
For the sequence “CCCATGCATTTTTGCACACACATATATTTATAAATA [CACACA_site6785]”, the “gcPBM binding intensity (ln)” value is 8.16.
Under “TAAGTATATTTCTGCACACAAAAAAAAAAACCAAAA [CACACA_site4056]” stands 7.18; under “TAAAAACATTTAAATTGTACGGAAATAAAAATTTTT [XGTACX_site8225]”, 6.94.
Under “CATTTTTTTTTATAAATACACACGTACGGGTGCATA [CACACA_site1569]” stands 10.9; under “GATGAAAATAGAAATACACACTAAAAAATAAAATTA [CACACA_site4764]”, 6.75.
Under TATATACATGTGAGAGTGCATATAGACATAAAAAAT stands 8.96.
As for “AATAATATTTATTTTTGTACATATGTGCATTATAAA [XGTACX_site3682]”, the “gcPBM binding intensity (ln)” value came out at 7.13.
Under “TACCATAATCAATGCACACATAACAAAATATTATTA [CACACA_site2722]” stands 7.33; under “ATAAATAATATATATACACACATATCTATACATATT [CACACA_site487]”, 7.05.
Under “AATAATAAAAAAAGTGCACACACATAATATATATAT [CACACA_site9100]” stands 10.6; under “ATTATAAATATCAGTGCACACATTTCTACGCAAAGT [CACACA_site4420]”, 10.4.
Under “TTTCTAATTTATATCACACACATATAAATATAGTAA [CACACA_site6210]” stands 7.19.
With “AAAAATATAAACTGCACACACACAAAAAAAGAAAAA [CACACA_site648]”, the “gcPBM binding intensity (ln)” value amounted to 7.25.
For the sequence “AAAAGTATATATTCAGTGCATAGTCTTTAAATATAA [GTGCAC_site9522]”, the “gcPBM binding intensity (ln)” value came out at 8.15.
Under “TAGCTGTTCAAAAAATGTACATATATAATATATATA [XGTACX_site5842]” stands 7.49; under “TTTTCATATTATAGTGCACACAAAAATATATATATG [CACACA_site8929]”, 10.8.
Under “TGCTTATATATACGTGCACACATATATATAAGATAT [CACACA_site8516]” stands 9.74; under “ATATTTAACAGGTTAAAAATATAAACAAATAAATAA [CACACA_negctrl_site907]”, 6.85.
Under “ACCTACACAAGCATTAAACACACAAAAGGGATACTT [CACACA_site8273]” stands 7.18.
Turning to “TGCAAAAAATTCCACACACACACACGCATATAAATA [CACACA_site6696]”, the “gcPBM binding intensity (ln)” value worked out at 7.27.
Under “TTTTTATTAATAGATATAAATATATAATATGAATGT [TGCATGCA_negctrl_site309]” stands 7.04; under “TAAAGAAATAAATACATACACACATATATATATATA [CACACA_site3363]”, 9.69; under “AATATATGCTTTCGTTATATTAAATTCAATTTAATG [GTGCAC_negctrl_site76]”, 6.95.
Under “CAATTAAACAATTAAACATGCAAAATGATATAATAA [TGCATGCA_site240]” stands 6.79.
With “TTTTTTTTTAAGCAAAGGAAATCAAAATAAAAATAT [CACACA_negctrl_site719]”, the “gcPBM binding intensity (ln)” value was 7.08.
For “ATTTATTTATACAAAGTGCAATATTTTGTTAAAGTC [GTGCAC_site9618]”, the “gcPBM binding intensity (ln)” value was found to be 7.89.
With “TTTTTGAGTGCACATACACACAGACATACATTTAAA [CACACA_site5813]”, the “gcPBM binding intensity (ln)” value worked out at 11.5.
Under “TATTTAAAATAATAACAAAATTAACATAAATATATA [GTGCAC_negctrl_site472]” stands 6.82.
Under “AAAAAAAAAAATATATTATTTTACTTGTTTATTTTA [CACACA_negctrl_site1447]” stands 6.68; under “ACATTGCACCCGTGCACACATAGAAAAATAATTCTT [CACACA_site409]”, 12.2.
Under “CCGTTGAACATATATGCACACACATAAAATAAAAAA [CACACA_site8761]” stands 7.65; under “AACACATAATAAAATTGTACCCAACATTTCTTTTGA [XGTACX_site8061]”, 6.96.
For the sequence “TATAAACATAAAACCAGTACATATATATTTTTCTTC [XGTACX_site212]”, the “gcPBM binding intensity (ln)” value amounted to 6.84.
Under “CATATAAAAATGTGCACACACACACCCATATATATT [CACACA_site1526]” stands 9.06.
Under “ATAATTGTTTAAAGGTGTACAATACATATATTTTAA [XGTACX_site3648]” stands 6.91; under “ATATATATTTTAATAACACACATATATTATATTATA [CACACA_site4387]”, 7.06.
Under “ATGTTTGAGCCTAAGGTGCATATAAAAATATATGTG [GTGCAC_site9690]” stands 10.7; under “AGCTATATAAATAATACATGCATTGTTCAGGTATTT [TGCATGCA_site964]”, 6.83.
For the sequence “TATAAAAATGTGCACACACACACATATTTATATTTA [CACACA_site6826]”, the “gcPBM binding intensity (ln)” value turned out to be 8.97.
Under “GGACAAGAATAGTGCACATGCAATGTTATTTTTTAT [TGCATGCA_site450]” stands 10.9; under “AATAAATAAATATATATATATATATAATATCATAAA [CACACA_negctrl_site337]”, 7.29; under “AAATATAATAATAATTTAAGAATCTAATATTTTATA [CACACA_negctrl_site831]”, 6.59.
Under “TTTTTTACTTTTGAGACATTTCATATTTTTATTCAC [GTGCAC_negctrl_site730]” stands 6.91; under “TCCTATGATGATGATAGTACATATGAGTTCAAAAAA [XGTACX_site273]”, 6.81.
As for “ATAGGACCTATGTGCCCATGGGTACATTAAAAAAAA [CACACA_negctrl_site1465]”, the “gcPBM binding intensity (ln)” value is 6.83.
Under TTTTAAAATTATTAGGTGCATATTTATTCTATATTT stands 10; under “ATTAAAGAGAGACATCAACACACATACGTATGTATA [CACACA_site8393]”, 6.94.
Under “TTTTATAAACAGAGGGGTACGGGAAAAAAAAAAAAA [XGTACX_site1480]” stands 7.11.
